Test [1] can be described thus: small molecules captured by biotinylated probe aFSTL3 – biochemical, small-molecule microarray, fluorescence 635/667, stem cell growth factor project, primary screen (AID 1064).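 Note: measures binding of the biotinylated anti-FSTL3 antibody to printed compounds.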 To be noted: higher = more signal.
Test [2] in a line: binders from COS7 lysate, DM2A8 probe, primary screen, torsin A project, cell lysate, small-molecule microarray, fluorescence 635/667 (AID 1065). The following applies: higher = more signal, COS7 lysate expressing mutant human TOR1A.
Test [3] can be described thus: small molecules captured by biotinylated probe aFGF2 – biochemical, small-molecule microarray, fluorescence 635/667, stem cell growth factor project, primary screen (AID 1067).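 Note: measures binding of biotinylated aFGF2 protein to printed compounds on slides; z-score merges feature fluorescence and signal-to-noise across triplicate slides.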 To be noted: higher = more signal.
Test [4] in a line: small molecules captured by biotinylated probe aFGF10 – biochemical, small-molecule microarray, fluorescence 635/667, stem cell growth factor project, primary screen (AID 1071).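 Note: score merges 667 nm spot intensity and signal to noise from triplicate slides.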 To be noted: higher = more signal.
The target of test [5] is Neurogenic locus notch homolog protein 2 (Homo sapiens) (UniProt Q04721). Briefly: small molecules binding Notch2 protein – biochemical, small-molecule microarray, 635 nm fluorescence, stem cell growth factors, primary screen (AID 1073). To be noted: higher = more signal.
Neurogenic locus notch homolog protein 2 (Homo sapiens), sequence (Q04721 whole entry, looked up, canonical isoform): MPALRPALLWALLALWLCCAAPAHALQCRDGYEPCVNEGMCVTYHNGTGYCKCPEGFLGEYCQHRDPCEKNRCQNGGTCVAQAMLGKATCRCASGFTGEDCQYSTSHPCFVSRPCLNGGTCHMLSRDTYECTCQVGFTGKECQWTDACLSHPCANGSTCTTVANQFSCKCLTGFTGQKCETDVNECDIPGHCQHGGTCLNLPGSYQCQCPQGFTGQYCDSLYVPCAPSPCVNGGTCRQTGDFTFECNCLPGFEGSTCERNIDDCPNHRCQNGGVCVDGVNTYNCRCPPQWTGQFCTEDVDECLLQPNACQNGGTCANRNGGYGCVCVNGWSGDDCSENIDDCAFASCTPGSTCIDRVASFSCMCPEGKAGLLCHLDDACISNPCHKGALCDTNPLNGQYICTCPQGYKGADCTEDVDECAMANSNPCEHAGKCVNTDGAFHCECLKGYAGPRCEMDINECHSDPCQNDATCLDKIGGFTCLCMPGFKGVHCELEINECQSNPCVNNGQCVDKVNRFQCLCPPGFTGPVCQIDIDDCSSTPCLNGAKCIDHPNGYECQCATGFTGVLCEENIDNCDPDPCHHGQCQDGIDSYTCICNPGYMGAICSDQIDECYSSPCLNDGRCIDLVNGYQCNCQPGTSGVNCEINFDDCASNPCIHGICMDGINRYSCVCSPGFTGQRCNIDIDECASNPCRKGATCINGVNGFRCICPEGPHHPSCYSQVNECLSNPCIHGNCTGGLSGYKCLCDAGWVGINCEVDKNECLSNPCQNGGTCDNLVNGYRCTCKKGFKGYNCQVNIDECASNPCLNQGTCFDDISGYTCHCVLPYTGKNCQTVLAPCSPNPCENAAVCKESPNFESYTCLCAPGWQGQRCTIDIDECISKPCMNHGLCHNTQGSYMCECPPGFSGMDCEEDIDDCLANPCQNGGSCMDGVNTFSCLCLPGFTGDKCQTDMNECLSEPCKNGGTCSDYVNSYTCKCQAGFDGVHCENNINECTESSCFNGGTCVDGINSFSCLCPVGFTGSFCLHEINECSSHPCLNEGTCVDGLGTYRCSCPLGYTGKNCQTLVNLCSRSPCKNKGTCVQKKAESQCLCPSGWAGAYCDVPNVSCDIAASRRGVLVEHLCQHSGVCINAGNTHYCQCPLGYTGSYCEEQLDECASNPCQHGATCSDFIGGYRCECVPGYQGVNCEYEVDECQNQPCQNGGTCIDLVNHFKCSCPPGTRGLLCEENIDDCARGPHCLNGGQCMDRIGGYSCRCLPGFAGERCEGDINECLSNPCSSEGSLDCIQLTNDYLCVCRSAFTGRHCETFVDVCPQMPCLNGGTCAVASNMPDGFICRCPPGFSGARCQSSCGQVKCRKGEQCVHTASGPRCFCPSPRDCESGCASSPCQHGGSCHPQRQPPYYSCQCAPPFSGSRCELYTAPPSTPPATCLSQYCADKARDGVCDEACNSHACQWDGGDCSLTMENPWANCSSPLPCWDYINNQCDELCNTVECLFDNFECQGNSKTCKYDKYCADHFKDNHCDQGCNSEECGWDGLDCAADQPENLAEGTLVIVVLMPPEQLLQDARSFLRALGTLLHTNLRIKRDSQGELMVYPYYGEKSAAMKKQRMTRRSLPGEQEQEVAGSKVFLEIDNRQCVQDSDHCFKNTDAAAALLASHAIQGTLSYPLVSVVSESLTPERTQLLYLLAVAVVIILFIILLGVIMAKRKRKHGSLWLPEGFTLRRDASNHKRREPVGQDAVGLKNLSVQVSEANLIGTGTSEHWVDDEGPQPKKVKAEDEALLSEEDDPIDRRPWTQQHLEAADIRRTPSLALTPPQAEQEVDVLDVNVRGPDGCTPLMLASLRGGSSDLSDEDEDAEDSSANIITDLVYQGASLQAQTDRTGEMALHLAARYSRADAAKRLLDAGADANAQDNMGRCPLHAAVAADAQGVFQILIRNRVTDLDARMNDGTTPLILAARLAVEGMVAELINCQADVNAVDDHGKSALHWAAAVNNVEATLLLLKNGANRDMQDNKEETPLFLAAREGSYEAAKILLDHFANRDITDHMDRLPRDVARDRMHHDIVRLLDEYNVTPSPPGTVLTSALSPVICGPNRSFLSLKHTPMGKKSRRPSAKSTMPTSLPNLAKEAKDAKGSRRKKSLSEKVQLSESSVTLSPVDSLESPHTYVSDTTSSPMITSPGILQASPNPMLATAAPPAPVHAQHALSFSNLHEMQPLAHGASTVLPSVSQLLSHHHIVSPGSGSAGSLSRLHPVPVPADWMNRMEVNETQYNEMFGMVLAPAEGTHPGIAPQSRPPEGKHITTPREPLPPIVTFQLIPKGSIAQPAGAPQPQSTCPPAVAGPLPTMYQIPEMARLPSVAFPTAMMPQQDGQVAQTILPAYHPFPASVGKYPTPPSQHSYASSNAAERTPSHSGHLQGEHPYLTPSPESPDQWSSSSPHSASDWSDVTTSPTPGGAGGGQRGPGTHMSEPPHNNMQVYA
Test [6] has as its target Pro-neuregulin-1, membrane-bound isoform (Homo sapiens) (UniProt Q02297). Description: small molecules binding neuregulin-1 protein – biochemical, small-molecule microarray, fluorescence 635/667, psychiatric disease protein project, primary screen (AID 1075).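 Note: score combines 667 nm spot fluorescence with signal to noise.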 To be noted: NRG1 binding, 635 nm fluorescence, higher = more signal.
For test [7], the system named is Neuregulin-1 EGF-like domain. Briefly: small molecules binding NRG1 EGF domain – biochemical, small-molecule microarray, 635 nm fluorescence, primary screen (AID 1081).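 Note: binding of the protein to compounds printed on small-molecule microarray slides.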 To be noted: higher = more signal.
The nature of test [8]: FRG1 expression reporter modulators in myotubes – cell-based, C2C12 myotubes, firefly/Renilla luciferase, luminescence, FRG1 inhibition for FSHD, primary screen (AID 1084). The following applies: FRG1 promoter luciferase, higher = more signal, called active from +8 up or from −8 down.
Test [9] can be described thus: small molecules captured by biotinylated probe aFST – biochemical, small-molecule microarray, fluorescence 635/667, stem cell growth factor project, primary screen (AID 1086).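 Note: score merges 667 nm fluorescence with signal-to-noise of each printed compound spot.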 The following applies: higher = more signal.
Test [10] in a line: binders of probe aHhip on microarray, primary screen, stem cell growth factor project, biochemical, small-molecule microarray, fluorescence 635/667 (AID 1087).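 Note: score merges spot fluorescence at 667nm with spot signal to noise ratio.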 To be noted: higher = more signal.
Test [11] deals with PRMT1 (protein arginine N-methyltransferase 1). Description: small molecules binding arginine methyltransferase PRMT1 – biochemical, small-molecule microarray, 635 nm fluorescence, primary screen (AID 1088).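 Note: binding of Prmt1 protein to compounds spotted on small-molecule microarray slides.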 The following applies: higher = more signal.
A short description of test [12]: growth effects on S. cerevisiae YJM789 – YJM789 clinical isolate, OD600, 24 h, basal, primary screen (AID 1089).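 Note: growth of clinical yeast isolate S. cerevisiae YJM 789 seeded 1000 cells per well; test concentration not given here.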 To be noted: higher = more signal, called active from +8 up or from −8 down.
A short description of test [13]: S. pombe growth modifiers, basal conditions – strain 972, OD600, 24 h, no modulator, primary screen (AID 1090).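 Note: basal condition with compound alone and no growth modifier present; test concentration not given here.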 To be noted: S. pombe 972 growth, higher = more signal, called active from +8 up or from −8 down.
The nature of test [14]: budding yeast growth modifiers under rapamycin – strain BY4716, OD600, 96 h, primary screen (AID 1091). Note: test concentration not given here. The following applies: S. cerevisiae BY4716 + rapamycin, higher = more signal, called active from +8 up or from −8 down.
The target of test [15] is Torsin-1A-interacting protein 2 (Homo sapiens) (UniProt Q8NFQ8). Briefly: small molecules binding lysate-expressed LULL1 – cell lysate, human LULL1 lysate, 635/667 nm fluorescence, primary screen (AID 1092).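 Note: probe is lysate of COS7 cells overexpressing human LULL1; score merges per-feature 667 nm fluorescence with signal-to-noise.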 The following applies: small-molecule microarray, hLULL1 lysate binding, 635 nm fluorescence; higher = more signal.
Torsin-1A-interacting protein 2 (Homo sapiens), sequence (Q8NFQ8 whole entry, looked up): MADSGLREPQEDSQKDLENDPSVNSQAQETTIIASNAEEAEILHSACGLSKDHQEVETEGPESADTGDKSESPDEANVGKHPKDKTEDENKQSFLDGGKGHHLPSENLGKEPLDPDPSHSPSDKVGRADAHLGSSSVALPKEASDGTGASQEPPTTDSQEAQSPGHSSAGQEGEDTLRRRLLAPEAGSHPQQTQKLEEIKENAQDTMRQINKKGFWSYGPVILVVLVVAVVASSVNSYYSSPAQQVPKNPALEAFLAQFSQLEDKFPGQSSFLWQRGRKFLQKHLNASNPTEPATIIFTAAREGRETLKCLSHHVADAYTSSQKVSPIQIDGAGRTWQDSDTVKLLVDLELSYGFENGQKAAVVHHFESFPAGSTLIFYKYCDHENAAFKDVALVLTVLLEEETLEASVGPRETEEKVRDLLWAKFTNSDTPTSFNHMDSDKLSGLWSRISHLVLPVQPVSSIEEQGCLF
The nature of test [16]: optical density change of DRC41 E. coli – strain DRC41, OD650, 24 h, E. coli filamentation project, primary screen (AID 1093).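 Note: MC1000 strain lacking acrAB efflux and sulA so SOS filamentation is blocked; test concentration not given here.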 To be noted: E. coli DRC41 growth, higher = more signal, called active from +8 up or from −8 down.
A short description of test [17]: probe aLefty2 binding to arrayed compounds – biochemical, biotinylated probe, 635/667 nm fluorescence, primary screen (AID 1094).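 Note: score merges spot fluorescence near 667 nm with spot signal-to-noise ratio.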 To be noted: small-molecule microarray, higher = more signal.
The subject of test [18] is Noggin (protein binding on small-molecule microarray). Briefly: small molecules binding Noggin protein – biochemical, 635/667 nm fluorescence, primary screen (AID 1095).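 Note: score merges 667 nm feature fluorescence with signal to noise over triplicate slides.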 The following applies: 635 nm fluorescence, higher = more signal.
The target of test [19] is Neurogenic locus notch homolog protein 3 (Homo sapiens) (UniProt Q9UM47). Description: small molecules binding NOTCH3 protein – biochemical, 635/667 nm fluorescence, primary screen (AID 1096). To be noted: small-molecule microarray, 635 nm fluorescence, higher = more signal.
The nature of test [20]: probe aEGFR binding to arrayed compounds – biochemical, biotinylated probe, 635/667 nm fluorescence, primary screen (AID 1097).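 Note: probe is a biotinylated anti-EGFR antibody binding compounds printed on slides; score combines fluorescence near 667 nm and signal to noise of each spot.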 The following applies: small-molecule microarray, higher = more signal.

Molecules are shown by their SMILES. Calls of active or inactive are those of the source.

Drawing on PubChem BioAssay, this text covers composite z-score and z-score for five molecules.

Pro-neuregulin-1, membrane-bound isoform (Homo sapiens), sequence (Q02297 whole entry, looked up, the tested form may be a part, canonical isoform): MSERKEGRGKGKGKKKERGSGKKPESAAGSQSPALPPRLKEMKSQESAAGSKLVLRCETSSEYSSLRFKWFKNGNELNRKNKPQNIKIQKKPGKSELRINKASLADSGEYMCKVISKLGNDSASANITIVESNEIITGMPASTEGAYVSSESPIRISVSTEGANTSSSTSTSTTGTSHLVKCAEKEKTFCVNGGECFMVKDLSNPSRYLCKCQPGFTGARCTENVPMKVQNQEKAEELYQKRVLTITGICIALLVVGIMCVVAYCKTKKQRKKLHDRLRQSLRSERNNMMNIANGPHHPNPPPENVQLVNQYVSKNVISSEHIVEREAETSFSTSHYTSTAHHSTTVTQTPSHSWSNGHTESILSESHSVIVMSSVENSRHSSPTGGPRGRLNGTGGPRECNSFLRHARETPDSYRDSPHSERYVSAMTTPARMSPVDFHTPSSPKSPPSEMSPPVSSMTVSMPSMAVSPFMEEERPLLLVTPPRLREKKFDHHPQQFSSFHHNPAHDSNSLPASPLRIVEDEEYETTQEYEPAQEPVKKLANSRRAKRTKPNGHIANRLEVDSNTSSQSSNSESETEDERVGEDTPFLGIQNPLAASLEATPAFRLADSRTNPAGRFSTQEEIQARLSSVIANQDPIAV

Take `CCCCCN1CC=CC23O[C@@H]4C=CCCOC(=O)C4[C@H]2C(=O)N(CCCCCO)[C@@H]3C1=O` (stereo not given in full): the composite z-score in [1] was 0.262; in test [2], 1.2; in test [3], -0.195; in test [4] it was -0.168; in [5], -0.814; in test [6], 0.927. Besides, the composite z-score in test [7] is 1.55; in test [9], -0.432; in test [10], -0.45; in [11] it was -0.192; in test [15], 2.3; in test [17], -0.0288. Further, the composite z-score in test [18] was -0.589; in test [19], -0.147; in test [20], -0.203. For the same molecule, the z-score in [8] was -0.666 (inactive); in test [12], -0.286 (inactive); in test [13] it was -0.772 (inactive); in [14], -0.255 (inactive); in [16], 0.764 (inactive).

With `COc1ccc(C(O)C2C=CC3C(=O)N(Cc4ccccc4)C(=O)C3N2n2cnnc2)cc1OCc1ccccc1` (stereo not given), the composite z-score is -0.0405 in test [1]; -0.209 in test [2]; -0.0996 in test [3]; 0.193 in test [4]; -0.0176 in test [5]; 0.834 in test [6]. The composite z-score in test [7] was 0.613; in test [9], 0.777; in [10], -0.0296; in test [11], 0.953; in test [15] it was 2.59; in test [17], 0.114. Also, the values for the composite z-score in test [18], in [19] and in test [20] were 0.0181, 0.331 and -0.0512, respectively. The z-score in [8] was 0.364 (inactive); in test [12], -1.56 (inactive); in test [13], 0.0901 (inactive); in test [14], -0.62 (inactive); in test [16] it was 1.69 (inactive).

Regarding `C=C[C@H](CO)NS(=O)(=O)c1ccc(Br)cc1`, the composite z-score in test [1] was -0.42; in [2], 0.213; in [3], -0.116; in test [4], 0.243; in [5], 0.315; in [6], 0.456. Moreover, the composite z-score in test [7] was 0.827; in test [9] it was 0.447; in test [10], 0.257; in test [11], -0.0224; in test [15], 0.676; in test [17], 0.0467. Also, the composite z-score in test [18] was 0.19; in [19], -0.342; in test [20], -0.0302. Also, the z-score in [8] was 0.297 (inactive); in test [12], 0.198 (inactive); in test [13] it was -1.53 (inactive); in test [14], -0.135 (inactive); in test [16], 1.29 (inactive).

As for `COCCOC(=O)N1C(=O)[C@@]2(c3cc(C#CCNC(N)=O)ccc31)[C@H](C(=O)Nc1nc3ccccc3s1)[C@H]1C(=O)O[C@H](c3ccccc3)[C@H](c3ccccc3)N1[C@@H]2c1ccc(OCCO)cc1`, the composite z-score in test [1] amounted to 1.02; in [2] it was 0.103; in [3] it was 0.0346; in [4], 1.05; in [5], 0.486; in test [6] it was 0.357. The composite z-score in [7] is 0.331; in test [9], 0.84; in test [10] it was -0.226; in test [11], 1.55; in [15], 1.61; in test [17], 0.711. The composite z-score in test [18] was 0.88; in test [19] it was 1.06; in test [20], -0.0354. For the same molecule, the z-score in [8] is 6.33 (inactive); in test [12], 1.18 (inactive); in test [13], 0.409 (inactive); in test [14], 2.79 (inactive); in test [16], -0.333 (inactive).

Turning to `COC(=O)[C@@]1(Cc2ccccc2)N=C(c2ccc(OCCCO)cc2)O[C@H]1c1ccccc1`, the composite z-score was 0.348 in test [1]; 0.0099 in test [2]; 0.0243 in test [3]; 0.531 in test [4]; -0.165 in [5]; 1.5 in test [6]. For the same molecule, the composite z-score in test [7] was 0.939; in test [9], -0.053; in test [10], -0.169; in test [11], 1.31; in test [15] it was 2.05; in test [17], 0.116. For the same molecule, the composite z-score was 0.0302 in [18], 0.107 in test [19] and -0.123 in test [20]. Further, the z-score in test [8] is -2.3 (inactive); in test [12] it was -0.774 (inactive); in test [13] it was -1.99 (inactive); in [14] it was 3.21 (inactive); in test [16], 1.55 (inactive).
